Holding throughout (assay): DAPPL (digital affinity profiling via proximity ligation, sequencing); 10 mM Tris-HCl pH 7.5, 50 mM NaCl, 1 mM DTT, 4% glycerol, room temperature, 30 min; GST-TFs on glutathione beads, 16-mer random dsDNA library, 0.1% formaldehyde crosslink after washing; high values mean tight binding
For assay [1], the target named is T1, FEV (Homo sapiens, UniProt Q99581 1-238).
T1 sequence: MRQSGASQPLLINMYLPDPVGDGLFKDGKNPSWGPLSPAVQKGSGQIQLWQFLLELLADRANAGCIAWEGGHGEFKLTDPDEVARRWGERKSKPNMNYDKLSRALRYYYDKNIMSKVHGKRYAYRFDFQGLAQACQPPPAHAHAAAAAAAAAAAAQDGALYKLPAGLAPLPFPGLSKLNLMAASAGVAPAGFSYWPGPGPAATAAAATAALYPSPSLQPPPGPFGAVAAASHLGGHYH
The settings on record: protein: recombinant; tags: N-terminal GST; dsDNA, one strand shown. Put shortly: (§1)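 Human transcription factors were made in yeast as GST fusions, captured on glutathione beads and barcoded with DNA. With a tag-only sample included, the pool was incubated with 200 nmole of a random double-stranded 16-mer DNA library in Tris/NaCl/DTT/glycerol buffer at room temperature for 30 min, then crosslinked with 0.1% formaldehyde after washing, ligated by proximity, amplified and sequenced. For binding signal, each hexamer's read frequency for a factor is divided by its frequency for the tag-only sample.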

Assay [2] has as its target ETV5 (Homo sapiens, UniProt P41161 1-510). The settings on record: protein: recombinant; tags: N-terminal GST; dsDNA, one strand shown. In outline: as §1
The target of assay [3] is HSF1 (Homo sapiens, UniProt Q00613 1-529). The settings on record: protein: recombinant; tags: N-terminal GST; chain copies: 3; dsDNA, one strand shown. In outline:
as §1

For assay [4], the target named is T2, SPIC (Homo sapiens, UniProt Q8N5J4 1-248).
T2 sequence: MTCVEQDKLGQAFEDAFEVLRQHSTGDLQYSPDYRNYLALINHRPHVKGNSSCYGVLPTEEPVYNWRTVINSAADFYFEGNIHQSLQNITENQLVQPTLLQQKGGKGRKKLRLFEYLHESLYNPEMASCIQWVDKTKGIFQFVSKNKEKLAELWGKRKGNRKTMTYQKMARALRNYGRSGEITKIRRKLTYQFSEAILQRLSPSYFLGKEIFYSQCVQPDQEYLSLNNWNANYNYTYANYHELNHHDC
The settings on record: protein: recombinant; tags: N-terminal GST; dsDNA, one strand shown. Put shortly:
as §1

The target in assay [5] is ELF4 (Homo sapiens, UniProt Q99607 1-663). The settings on record: protein: recombinant; tags: N-terminal GST; dsDNA, one strand shown. In outline: as §1
In assay [6] the target is T3, ELK4 (Homo sapiens, UniProt P28324-2 1-405).
T3 sequence: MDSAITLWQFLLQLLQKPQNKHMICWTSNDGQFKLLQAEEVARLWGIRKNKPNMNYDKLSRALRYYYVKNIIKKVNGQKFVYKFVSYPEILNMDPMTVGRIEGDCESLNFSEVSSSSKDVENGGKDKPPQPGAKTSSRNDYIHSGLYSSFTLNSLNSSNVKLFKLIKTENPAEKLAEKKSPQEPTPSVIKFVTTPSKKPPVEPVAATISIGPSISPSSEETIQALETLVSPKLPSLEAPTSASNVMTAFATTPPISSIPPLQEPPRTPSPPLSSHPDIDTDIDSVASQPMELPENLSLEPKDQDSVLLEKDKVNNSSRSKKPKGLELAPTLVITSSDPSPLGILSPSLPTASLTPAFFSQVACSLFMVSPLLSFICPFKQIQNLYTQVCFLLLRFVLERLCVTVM
The settings on record: protein: recombinant; tags: N-terminal GST; dsDNA, one strand shown. In outline: as §1

The target in assay [7] is T4, ETV2 (Homo sapiens, UniProt O00321 1-342).
T4 sequence: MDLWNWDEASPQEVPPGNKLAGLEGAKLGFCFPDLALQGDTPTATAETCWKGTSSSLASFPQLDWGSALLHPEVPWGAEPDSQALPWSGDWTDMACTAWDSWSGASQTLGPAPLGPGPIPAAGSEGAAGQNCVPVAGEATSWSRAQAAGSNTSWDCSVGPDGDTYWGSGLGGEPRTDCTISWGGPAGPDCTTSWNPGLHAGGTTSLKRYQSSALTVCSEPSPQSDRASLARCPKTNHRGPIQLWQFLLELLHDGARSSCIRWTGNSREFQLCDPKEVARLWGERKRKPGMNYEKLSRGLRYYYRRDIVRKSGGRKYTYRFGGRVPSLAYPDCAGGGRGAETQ
The settings on record: protein: recombinant; tags: N-terminal GST; dsDNA, one strand shown. In outline: as §1

In assay [8] the target is T5, ELF3 (Homo sapiens, UniProt P78545 1-371).
T5 sequence: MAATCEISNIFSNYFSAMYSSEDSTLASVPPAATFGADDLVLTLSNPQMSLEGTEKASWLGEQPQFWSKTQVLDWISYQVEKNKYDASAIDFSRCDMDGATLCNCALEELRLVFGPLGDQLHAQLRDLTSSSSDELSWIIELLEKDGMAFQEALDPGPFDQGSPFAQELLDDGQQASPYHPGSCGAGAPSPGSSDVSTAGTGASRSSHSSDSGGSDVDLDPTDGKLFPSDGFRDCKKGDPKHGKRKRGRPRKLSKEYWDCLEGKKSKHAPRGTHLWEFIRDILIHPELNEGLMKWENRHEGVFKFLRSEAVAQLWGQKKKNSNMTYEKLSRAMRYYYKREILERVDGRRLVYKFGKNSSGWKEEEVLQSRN
The settings on record: protein: recombinant; tags: N-terminal GST; dsDNA, one strand shown. In outline:
as §1

For assay [9], the target named is CRX (Homo sapiens, UniProt O43186 1-299). The settings on record: protein: recombinant; tags: N-terminal GST; dsDNA, one strand shown. In outline:
as §1

For assay [10], the target named is ETV1 (Homo sapiens, UniProt P50549 1-477). The settings on record: protein: recombinant; tags: N-terminal GST; dsDNA, one strand shown. In outline:
as §1

In assay [11] the target is T6, ERF (Homo sapiens, UniProt P50548 1-548).
T6 sequence: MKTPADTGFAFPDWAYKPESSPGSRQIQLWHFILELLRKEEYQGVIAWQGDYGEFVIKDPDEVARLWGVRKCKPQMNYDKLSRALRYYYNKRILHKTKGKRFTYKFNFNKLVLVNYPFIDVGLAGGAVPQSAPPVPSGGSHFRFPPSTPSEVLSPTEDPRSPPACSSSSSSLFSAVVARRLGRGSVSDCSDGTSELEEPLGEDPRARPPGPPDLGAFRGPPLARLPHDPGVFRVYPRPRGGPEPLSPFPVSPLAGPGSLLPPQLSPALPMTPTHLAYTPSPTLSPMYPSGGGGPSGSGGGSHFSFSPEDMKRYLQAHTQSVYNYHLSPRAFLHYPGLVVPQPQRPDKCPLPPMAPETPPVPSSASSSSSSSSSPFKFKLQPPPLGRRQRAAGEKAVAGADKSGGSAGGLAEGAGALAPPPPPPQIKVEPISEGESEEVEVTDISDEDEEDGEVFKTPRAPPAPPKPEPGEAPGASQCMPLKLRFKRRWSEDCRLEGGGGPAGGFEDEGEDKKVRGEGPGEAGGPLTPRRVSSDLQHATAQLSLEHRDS
The settings on record: protein: recombinant; tags: N-terminal GST; dsDNA, one strand shown. In outline:
as §1

For assay [12], the target named is T7, ETV3L (Homo sapiens, UniProt Q6ZN32 1-361).
T7 sequence: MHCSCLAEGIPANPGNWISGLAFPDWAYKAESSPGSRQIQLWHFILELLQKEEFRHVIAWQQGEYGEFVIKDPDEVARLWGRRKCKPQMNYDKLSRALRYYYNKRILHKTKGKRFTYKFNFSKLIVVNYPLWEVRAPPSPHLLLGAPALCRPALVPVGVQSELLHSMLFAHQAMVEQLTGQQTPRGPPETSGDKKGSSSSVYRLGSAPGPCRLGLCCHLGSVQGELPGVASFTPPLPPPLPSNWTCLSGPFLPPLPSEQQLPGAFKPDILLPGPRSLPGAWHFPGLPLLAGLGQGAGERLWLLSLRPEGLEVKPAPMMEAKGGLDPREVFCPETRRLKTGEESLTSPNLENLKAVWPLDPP
The settings on record: protein: recombinant; tags: N-terminal GST; dsDNA, one strand shown. Put shortly:
as §1

The target of assay [13] is T8, ETS2 (Homo sapiens, UniProt P15036 1-469).
T8 sequence: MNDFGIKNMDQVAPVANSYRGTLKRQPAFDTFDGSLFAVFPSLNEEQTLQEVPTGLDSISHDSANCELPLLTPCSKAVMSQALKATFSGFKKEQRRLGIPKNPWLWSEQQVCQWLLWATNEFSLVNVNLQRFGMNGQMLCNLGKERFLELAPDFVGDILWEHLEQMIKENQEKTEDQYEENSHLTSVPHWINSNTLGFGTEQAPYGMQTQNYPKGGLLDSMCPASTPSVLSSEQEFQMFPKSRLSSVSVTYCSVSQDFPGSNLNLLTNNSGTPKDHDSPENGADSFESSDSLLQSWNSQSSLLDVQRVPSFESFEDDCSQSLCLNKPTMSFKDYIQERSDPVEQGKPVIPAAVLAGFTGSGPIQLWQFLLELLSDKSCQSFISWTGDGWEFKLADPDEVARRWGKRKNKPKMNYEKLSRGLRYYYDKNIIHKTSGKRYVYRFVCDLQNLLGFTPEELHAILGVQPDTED
The settings on record: protein: recombinant; tags: N-terminal GST; dsDNA, one strand shown. Put shortly:
as §1

For assay [14], the target named is T9, SPDEF (Homo sapiens, UniProt O95238 1-335).
T9 sequence: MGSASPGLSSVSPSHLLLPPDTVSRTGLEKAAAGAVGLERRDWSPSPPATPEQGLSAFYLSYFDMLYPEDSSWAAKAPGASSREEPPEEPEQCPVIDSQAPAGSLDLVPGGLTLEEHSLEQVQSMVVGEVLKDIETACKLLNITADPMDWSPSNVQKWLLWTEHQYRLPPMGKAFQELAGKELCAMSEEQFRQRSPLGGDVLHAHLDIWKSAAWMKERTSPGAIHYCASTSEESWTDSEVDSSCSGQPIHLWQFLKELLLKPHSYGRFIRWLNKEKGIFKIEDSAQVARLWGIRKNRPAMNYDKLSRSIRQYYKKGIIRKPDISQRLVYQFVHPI
The settings on record: protein: recombinant; tags: N-terminal GST; dsDNA, one strand shown. Put shortly:
as §1

In assay [15] the target is T10, ETV7 (Homo sapiens, UniProt Q9Y603 1-341).
T10 sequence: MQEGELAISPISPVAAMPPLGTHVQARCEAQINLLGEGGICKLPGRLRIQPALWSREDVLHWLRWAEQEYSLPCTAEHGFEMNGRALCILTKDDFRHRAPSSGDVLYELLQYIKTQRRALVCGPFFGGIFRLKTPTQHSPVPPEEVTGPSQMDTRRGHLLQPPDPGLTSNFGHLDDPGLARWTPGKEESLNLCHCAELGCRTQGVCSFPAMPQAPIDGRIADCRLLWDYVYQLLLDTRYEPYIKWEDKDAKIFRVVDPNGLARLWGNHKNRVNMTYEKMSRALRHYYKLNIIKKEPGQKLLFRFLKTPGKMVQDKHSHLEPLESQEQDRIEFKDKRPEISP
The settings on record: protein: recombinant; tags: N-terminal GST; dsDNA, one strand shown. Put shortly: as §1

Assay [16] deals with T11, ELF5 (Homo sapiens, UniProt Q9UKW6-2 1-255).
T11 sequence: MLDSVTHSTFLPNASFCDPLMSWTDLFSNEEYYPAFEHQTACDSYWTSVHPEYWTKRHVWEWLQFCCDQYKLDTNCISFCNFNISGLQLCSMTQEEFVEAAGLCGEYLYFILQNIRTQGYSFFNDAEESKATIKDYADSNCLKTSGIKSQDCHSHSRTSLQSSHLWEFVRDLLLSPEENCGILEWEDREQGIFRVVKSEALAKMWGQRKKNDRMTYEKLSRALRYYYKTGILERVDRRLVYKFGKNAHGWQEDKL
The settings on record: protein: recombinant; tags: N-terminal GST; dsDNA, one strand shown. In outline: as §1

The target of assay [17] is T12, ETV3 (Homo sapiens, UniProt P41162-2 1-143).
T12 sequence: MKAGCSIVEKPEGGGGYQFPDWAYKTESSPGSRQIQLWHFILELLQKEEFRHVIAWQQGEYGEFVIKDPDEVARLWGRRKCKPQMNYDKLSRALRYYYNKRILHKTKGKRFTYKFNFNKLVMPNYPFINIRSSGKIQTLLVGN
The settings on record: protein: recombinant; tags: N-terminal GST; dsDNA, one strand shown. Put shortly: as §1

Assay [18] has as its target ETV6 (Homo sapiens, UniProt P41212 1-452). The settings on record: protein: recombinant; tags: N-terminal GST; dsDNA, one strand shown. Put shortly:
as §1

For 1 sequence, binding signal results are on record in PMC7862700, “An all-to-all approach to the identification of sequence-specific readers for epigenetic DNA modifications on cytosine”.

Sequence of HSF1 (Q00613 whole entry): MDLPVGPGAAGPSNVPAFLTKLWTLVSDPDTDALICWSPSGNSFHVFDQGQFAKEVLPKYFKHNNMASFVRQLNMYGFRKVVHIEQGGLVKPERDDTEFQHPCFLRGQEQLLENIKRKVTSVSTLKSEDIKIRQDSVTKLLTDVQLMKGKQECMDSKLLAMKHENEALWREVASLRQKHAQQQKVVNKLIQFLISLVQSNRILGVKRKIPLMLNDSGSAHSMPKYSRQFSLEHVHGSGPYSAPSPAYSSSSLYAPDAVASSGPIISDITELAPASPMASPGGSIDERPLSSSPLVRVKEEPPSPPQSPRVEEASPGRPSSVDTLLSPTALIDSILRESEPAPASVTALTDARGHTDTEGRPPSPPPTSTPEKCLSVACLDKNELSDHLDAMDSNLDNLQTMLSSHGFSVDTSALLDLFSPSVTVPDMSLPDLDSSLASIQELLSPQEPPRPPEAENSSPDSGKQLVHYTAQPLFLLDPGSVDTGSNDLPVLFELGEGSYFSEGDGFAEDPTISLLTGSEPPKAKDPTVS
Sequence of ETV5 (P41161 whole entry): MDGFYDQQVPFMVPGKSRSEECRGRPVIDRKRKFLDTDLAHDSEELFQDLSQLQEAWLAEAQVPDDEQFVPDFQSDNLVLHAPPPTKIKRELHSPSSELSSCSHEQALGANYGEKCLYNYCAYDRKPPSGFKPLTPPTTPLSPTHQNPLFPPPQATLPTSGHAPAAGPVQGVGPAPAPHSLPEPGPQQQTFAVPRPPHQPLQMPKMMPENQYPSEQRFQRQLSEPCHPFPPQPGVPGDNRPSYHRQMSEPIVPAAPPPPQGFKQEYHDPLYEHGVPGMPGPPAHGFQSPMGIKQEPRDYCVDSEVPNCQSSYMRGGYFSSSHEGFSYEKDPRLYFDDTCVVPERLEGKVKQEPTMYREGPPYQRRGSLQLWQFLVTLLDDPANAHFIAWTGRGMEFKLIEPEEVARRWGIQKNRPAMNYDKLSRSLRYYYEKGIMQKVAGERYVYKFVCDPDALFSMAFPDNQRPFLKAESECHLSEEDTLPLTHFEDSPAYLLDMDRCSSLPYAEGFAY
Sequence of CRX (O43186 whole entry): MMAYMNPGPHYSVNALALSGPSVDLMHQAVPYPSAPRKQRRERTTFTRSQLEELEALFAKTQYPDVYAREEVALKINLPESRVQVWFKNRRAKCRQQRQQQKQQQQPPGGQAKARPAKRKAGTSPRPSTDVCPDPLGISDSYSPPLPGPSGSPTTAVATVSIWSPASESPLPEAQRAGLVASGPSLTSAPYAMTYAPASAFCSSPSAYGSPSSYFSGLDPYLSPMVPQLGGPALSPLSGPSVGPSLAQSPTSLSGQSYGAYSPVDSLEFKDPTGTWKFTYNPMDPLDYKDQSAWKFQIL
Sequence of ELF4 (Q99607 whole entry): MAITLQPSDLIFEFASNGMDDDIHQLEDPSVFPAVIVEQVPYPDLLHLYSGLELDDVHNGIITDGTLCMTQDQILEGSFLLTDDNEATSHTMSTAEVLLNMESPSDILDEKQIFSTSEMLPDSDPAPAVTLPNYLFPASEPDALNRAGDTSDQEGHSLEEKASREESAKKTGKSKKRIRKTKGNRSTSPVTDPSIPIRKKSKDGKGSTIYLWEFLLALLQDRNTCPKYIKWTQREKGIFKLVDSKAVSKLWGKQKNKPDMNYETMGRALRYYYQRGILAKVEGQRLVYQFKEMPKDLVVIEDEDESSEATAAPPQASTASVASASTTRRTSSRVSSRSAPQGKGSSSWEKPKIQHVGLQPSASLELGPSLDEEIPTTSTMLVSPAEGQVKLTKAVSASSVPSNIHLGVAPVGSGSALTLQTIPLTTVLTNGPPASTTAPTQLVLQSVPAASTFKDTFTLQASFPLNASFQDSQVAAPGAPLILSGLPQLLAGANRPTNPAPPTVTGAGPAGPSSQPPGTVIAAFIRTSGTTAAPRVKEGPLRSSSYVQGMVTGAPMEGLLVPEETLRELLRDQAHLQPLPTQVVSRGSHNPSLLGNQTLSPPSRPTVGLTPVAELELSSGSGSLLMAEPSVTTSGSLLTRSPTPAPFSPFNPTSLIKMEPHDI
Sequence of ETV1 (P50549 whole entry): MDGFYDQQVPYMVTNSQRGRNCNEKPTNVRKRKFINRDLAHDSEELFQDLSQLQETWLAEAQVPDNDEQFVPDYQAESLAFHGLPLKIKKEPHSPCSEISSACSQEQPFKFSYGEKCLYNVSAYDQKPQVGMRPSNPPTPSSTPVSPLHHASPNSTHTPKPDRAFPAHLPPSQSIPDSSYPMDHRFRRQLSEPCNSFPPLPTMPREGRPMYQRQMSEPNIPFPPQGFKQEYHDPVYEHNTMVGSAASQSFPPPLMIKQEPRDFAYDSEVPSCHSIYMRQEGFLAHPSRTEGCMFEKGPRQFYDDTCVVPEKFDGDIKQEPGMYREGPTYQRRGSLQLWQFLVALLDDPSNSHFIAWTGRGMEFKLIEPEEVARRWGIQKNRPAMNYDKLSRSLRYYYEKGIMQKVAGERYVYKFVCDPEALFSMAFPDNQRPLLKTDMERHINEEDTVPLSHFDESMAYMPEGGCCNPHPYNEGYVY
Sequence of ETV6 (P41212 whole entry): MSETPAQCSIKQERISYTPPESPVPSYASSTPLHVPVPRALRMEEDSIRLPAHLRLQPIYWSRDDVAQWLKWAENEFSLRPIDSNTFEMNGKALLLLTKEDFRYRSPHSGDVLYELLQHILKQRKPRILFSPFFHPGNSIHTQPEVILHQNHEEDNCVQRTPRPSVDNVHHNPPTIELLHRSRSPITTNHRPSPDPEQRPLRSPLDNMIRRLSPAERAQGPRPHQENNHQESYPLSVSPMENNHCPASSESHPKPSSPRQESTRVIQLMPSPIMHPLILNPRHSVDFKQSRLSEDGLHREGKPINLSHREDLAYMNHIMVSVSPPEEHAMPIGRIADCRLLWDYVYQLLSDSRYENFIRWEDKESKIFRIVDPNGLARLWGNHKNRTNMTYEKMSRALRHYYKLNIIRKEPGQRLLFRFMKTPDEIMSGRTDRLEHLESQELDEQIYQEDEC

Regarding AAAACC, the binding signal in assay [1] was 1.24 fold enrichment (6-mer frequency, TF over GST control); in [2] it was 1.18 fold enrichment (6-mer frequency, TF over GST control); in assay [3], 1.09 fold enrichment (6-mer frequency, TF over GST control); in assay [4], 1.15 fold enrichment (6-mer frequency, TF over GST control); in assay [5], 1.19 fold enrichment (6-mer frequency, TF over GST control); in assay [6] it was 1.22 fold enrichment (6-mer frequency, TF over GST control). The binding signal in assay [7] was 1.15 fold enrichment (6-mer frequency, TF over GST control); in assay [8], 1.17 fold enrichment (6-mer frequency, TF over GST control); in [9] it was 1.19 fold enrichment (6-mer frequency, TF over GST control); in assay [10], 1.19 fold enrichment (6-mer frequency, TF over GST control); in assay [11], 1.22 fold enrichment (6-mer frequency, TF over GST control); in [12], 1.18 fold enrichment (6-mer frequency, TF over GST control). In addition, the binding signal is 1.11 fold enrichment (6-mer frequency, TF over GST control) in assay [13]; 1.18 fold enrichment (6-mer frequency, TF over GST control) in assay [14]; 1.25 fold enrichment (6-mer frequency, TF over GST control) in assay [15]; 1.19 fold enrichment (6-mer frequency, TF over GST control) in assay [16]; 1.08 fold enrichment (6-mer frequency, TF over GST control) in [17]; 1.19 fold enrichment (6-mer frequency, TF over GST control) in assay [18].
